Pf Dd2 growth: Plasmodium falciparum Dd2 growth inhibition; P. falciparum Dd2 growth, SYBR Green, 72 h; Potency, µM (series often up to 28.9 µM), inactives show at the top dose activity, negative = inhibition, actives largely listed as inhibitors; hit rate 4.3% among 120,000; AID 1347417; active = well fitted inhibition curve with a large enough effect;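 also: plate controls were DMSO vehicle for no effect and reference drug for full effect; nearly all actives have a fitted effect of over 65% in size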
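Infected erythrocytes (Dd2, 0.3% parasitemia, 2.5% hematocrit final) are added to compound in RPMI-1640/Albumax II medium, grown 72 h at 37C in low oxygen, then lysed with saponin/Triton-X containing SYBR Green and read by fluorescence.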
* hit, by the source's call; [ ] = dose if it differs, or a comment. Shown is part of a subset that was picked to be rich in hits. Potency is read from the fitted curve at half-maximal effect.

How did O=C(NCc1ccc(C(F)(F)F)cc1)C1CN(Cc2ccccc2)C(=O)N1 (stereo not given) do in these assays?
Pf Dd2 growth: -2%

How did COc1ccc(CN(C(=O)Nc2ccc(C)c(F)c2)C2CCN(C(C)=O)CC2)cc1 do in these assays?
Pf Dd2 growth: 7%

Results for Cc1ccc(C(=O)N2CCC(N3C(=O)CCC3C(=O)NCc3ccccc3)CC2)cc1 (stereo not given) ?
Pf Dd2 growth: 21%

How did COc1ccc(N2CCN(C(=O)CSc3nc(-c4ccc(C(C)C)cc4)no3)CC2)cc1 do in these assays?
Pf Dd2 growth: 0.28µM*

What do the screens show for `COc1ccc(Cl)cc1NC(=O)CSC1=Nc2ccccc2C2=NC(CC(=O)NCc3cccs3)C(=O)N12` (stereo not given)?
Pf Dd2 growth: 11µM*

What do the screens show for `CC1(C(=O)NCc2ccncc2)CCCc2cnc(NCc3ccccc3)nc21` (stereo not given)?
Pf Dd2 growth: inactive

How did COc1ccc(NC(=O)N2CCCCC2c2nc(C3CC3)n[nH]2)cc1 (stereo not given) do in these assays?
Pf Dd2 growth: -1%

Results for Cc1nn2c(c1-c1ccccc1C(N)=O)N(C(=O)Cc1cccc(F)c1)CCC2 ?
Pf Dd2 growth: 13%[44.1 µM]

How did O=C(NCCc1nc(-c2ccccc2)cs1)C1CC(=O)N(c2n[nH]c3ccccc23)C1 (stereo not given) do in these assays?
Pf Dd2 growth: -3%

How did COc1cc(NC(=O)N2CCc3c(sc4c3CCCC4)C2c2ccccc2)cc(OC)c1OC (stereo not given) do in these assays?
Pf Dd2 growth: 16%

What do the screens show for `CCc1cccc(NC(=O)c2oc3ccc4c(c3c2C)C(=O)CC(C)(C)O4)c1`?
Pf Dd2 growth: 10µM*

Results for NCc1cccc(-c2ccc(O)cc2)c1 ?
Pf Dd2 growth: -20%[44.1 µM]

Results for O=C(c1cccc(Cl)c1)N1CCC(N(Cc2ccccc2)C2CCOCC2)CC1 ?
Pf Dd2 growth: 5µM*

What do the screens show for `COc1cc(F)ccc1-c1cc(-c2cn[nH]c2)c2cncn2c1`?
Pf Dd2 growth: inactive

How did O=C(c1ccccc1Cl)N1CCC2(CC1)CC(=O)N(c1ccccc1)c1ccccc1O2 do in these assays?
Pf Dd2 growth: -23%

Results for COc1ccc(CNC(=O)Cn2c(C)cc3nc4n(c(=O)c32)CCCC4)cc1OC ?
Pf Dd2 growth: -20%

How did COC(=O)[C@@H](Cc1cccnc1)NC(=O)[C@H]1CN(C(C)=O)CCN1C(=O)N1CCOCC1 do in these assays?
Pf Dd2 growth: 10%

How did CCOC(=O)C1=C(CN(CC)Cc2ccccc2)NC(=O)NC1c1ccc(Cl)cc1 (stereo not given) do in these assays?
Pf Dd2 growth: inactive

Results for COc1ccc2c(CNCc3ccc(Cl)cc3)c(C(=O)O)n(Cc3ccccc3C)c2c1 ?
Pf Dd2 growth: 11µM*

What do the screens show for `Cc1cccc(NC(=O)C(=O)NCC(c2ccc3c(c2)OCO3)N2CCN(c3ccccc3)CC2)c1` (stereo not given)?
Pf Dd2 growth: -26%

How did Cc1ncncc1C(=O)N1CC[C@@](O)(C2CCOCC2)[C@H](C)C1 do in these assays?
Pf Dd2 growth: -3%

Results for COCC1CN(C(=O)NCc2cccc(OC)c2)CC12CCNCC2 (stereo not given) ?
Pf Dd2 growth: inactive

Results for COc1ccc(OC)c([C@@H]2Nc3ccc(C(=O)O)cc3[C@@H]3C=CC[C@@H]32)c1 ?
Pf Dd2 growth: 12%

Results for O=C(c1ccsc1)N1CCCC(c2noc(COc3ccccc3F)n2)C1 (stereo not given) ?
Pf Dd2 growth: -19%

Results for O=C(C1CC1)N1CCCC2(CN[S+](=O)([O-])c3cccnc3O2)C1 (stereo not given) ?
Pf Dd2 growth: 13%

What do the screens show for `CCOc1ccc(CC(=O)N2C[C@@H](COC)[C@H](c3nc(C)no3)C2)cc1`?
Pf Dd2 growth: 2%

What do the screens show for `CCOc1ccccc1CN1CCCC(c2nc(-c3cccnc3)no2)CCNC(=O)CC1` (stereo not given)?
Pf Dd2 growth: 4µM*

Results for COc1ccc(CNC(=O)[C@@H]2CCC[C@@H](NC(=O)c3ccc(C#N)cc3)CN(C)C(=O)C2)cc1 ?
Pf Dd2 growth: 4%

Results for Cc1ccsc1CN1CCc2c(sc3ncnc(N(C)C)c23)C1 ?
Pf Dd2 growth: 5µM*

What do the screens show for `CCN(C(=O)CCc1nc(-c2ccc(C)cc2)no1)c1cc(C)ccc1C`?
Pf Dd2 growth: -15%

What do the screens show for `COc1ccc(-c2n[nH]c3c2CC(=O)N(CCOc2ccccc2)C3)cc1F`?
Pf Dd2 growth: -16%[44.1 µM]

Results for COc1ccc(S(=O)(=O)NC[C@H]2COCc3nc4cc(C)ccc4n32)cc1 ?
Pf Dd2 growth: -7%[44.1 µM]

What do the screens show for `CCOC(=O)C1=C(CN(CC)Cc2ccccc2)NC(=O)NC1c1ccc(OC)cc1` (stereo not given)?
Pf Dd2 growth: inactive

What do the screens show for `CCc1noc(-c2cccn3c(CNC(=O)CCc4cccc(OC)c4)nnc23)n1`?
Pf Dd2 growth: inactive

How did COC[C@@H]1CN(C(=O)COc2ccccc2)C[C@H]1c1nc(C2CC2)no1 do in these assays?
Pf Dd2 growth: -4%

What do the screens show for `COc1ccc(CNC(=O)N2CCC3(CC2)CC(OC)CCO3)cc1` (stereo not given)?
Pf Dd2 growth: 23%

What do the screens show for `Cc1ccc(Cn2c(C3CCN(C(=O)c4ccc(C)s4)CC3)n[nH]c2=O)cc1`?
Pf Dd2 growth: 11µM*

Results for C=CCN1CCN(C(=O)C2CCCN(Cc3ccncc3)CCC(=O)NCC2)CC1 (stereo not given) ?
Pf Dd2 growth: 21%

What do the screens show for `CCOC(=O)c1c(NC(=O)c2cc3ccccc3c(=O)o2)sc2c1CCC(C)C2` (stereo not given)?
Pf Dd2 growth: 34%

What do the screens show for `OCC1CN(C2CCC2)CC12CCN(Cc1ccc[nH]1)CC2` (stereo not given)?
Pf Dd2 growth: -10%

How did COCCOC1CCN(C(=O)c2cccn2C)CC1 do in these assays?
Pf Dd2 growth: 24%

What do the screens show for `COc1ccc(-c2cc3ccc(O)c(CN4CCCCC4C)c3oc2=O)cc1OC` (stereo not given)?
Pf Dd2 growth: 7.1µM*

What do the screens show for `CC1CCN([C@@H]2[C@H](O)[C@H](CO)O[C@@H]2CNC2CCOCC2)CC1`?
Pf Dd2 growth: -15%[44.1 µM]

Results for COc1ccc(-c2noc([C@@H]3CCCN3C(=O)c3ccc(C(C)(C)C)cc3)n2)cc1 ?
Pf Dd2 growth: inactive

How did CC1=C[C@@H](CNc2ccccn2)[C@H](C(C)C)C[C@H]1Cc1nnc(-c2cncn2C)o1 do in these assays?
Pf Dd2 growth: 5.6µM*

What do the screens show for `C[S+](=O)([O-])N1CCC(c2nnc3n2C(C(=O)N2CCN(c4ncccn4)CC2)CC3)CC1` (stereo not given)?
Pf Dd2 growth: inactive

Results for O=C(C1CC=CC1)N1CC(F)(F)C[C@H]1c1nc(-c2ncccn2)no1 ?
Pf Dd2 growth: inactive

What do the screens show for `COc1ccc(CN2Cc3[nH]cnc3C[C@H]2c2nc(-c3ccccn3)no2)cc1`?
Pf Dd2 growth: -3%[44.1 µM]

What do the screens show for `COc1ccc(CNC[C@H]2O[C@H](Cc3cc(CN4CCOCC4)on3)CC[C@@H]2O)cc1`?
Pf Dd2 growth: 7%[44.1 µM]

What do the screens show for `COc1ccc(NC(=O)O[C@@H]2C=C[C@H](c3c(C)nn(-c4ccccc4C)c3C)C2)cc1`?
Pf Dd2 growth: inactive

How did CCN(CC)c1ccc(CN(C(=O)Cc2coc3ccc(C)cc23)C2CCS(=O)(=O)C2)cc1 (stereo not given) do in these assays?
Pf Dd2 growth: 13µM*

How did CCCN(C(=O)c1cc2c(=O)oc3ccccc3c2s1)c1cccc(Cl)c1 do in these assays?
Pf Dd2 growth: 11%

How did COc1ccc(F)cc1S(=O)(=O)N1C[C@@H](F)C[C@H]1C(=O)N1CCc2ccccc2C1 do in these assays?
Pf Dd2 growth: inactive

Results for CC(=O)c1cc(C(=O)NC2CCCN(c3nc4ccccc4s3)C2)[nH]n1 (stereo not given) ?
Pf Dd2 growth: -16%

How did COc1ccccc1NC(=O)C1=C(C)Nc2nc3ccccc3n2C1c1cccc(OC)c1OC (stereo not given) do in these assays?
Pf Dd2 growth: inactive

How did Cn1nc(C2CCCN2)c2c(C(=O)NCC(F)(F)F)cc(C3CC3)nc21 (stereo not given) do in these assays?
Pf Dd2 growth: -14%

How did CN(C)C(=O)c1cccnc1OC1CCN(S(=O)(=O)c2cccc(C(F)(F)F)c2)C1 (stereo not given) do in these assays?
Pf Dd2 growth: -13%
